Results from PubChem BioAssay AID1159580 (chemical genetic matrix, 2015).
Out of some 5,500 compounds screened, about 2,000 (36%) were called active. Inconclusive results (about 18%) are left out. Rule as the data show it: active = normalized growth mostly below about 0.91 (no sharp cut-off); inconclusive = no clear call, values can overlap the other calls; inactive = mostly above about 0.92. The list shows a part of the results.

Test: chemical genetic growth profiling, strain panel (AID 1159580);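 also: tested at 20 µM; growth read once vehicle control cultures reached saturation at 30 °C; 1 = growth at the plate median or of vehicle wells; lower values mean less growth of the strain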
Conditions: growth OD

Measured: normalized growth

N[C@@H](Cc1ccc(O)c(O)c1)C(=O)O
inactive: S. cerevisiae deletion strains, locus YJR075W, strain HOC1, active compounds read low 1 | S. cerevisiae deletion strains, locus YKL009W, strain mrt4, active compounds read low 0.961 | S. cerevisiae deletion strains, locus YKL068W, active compounds read low 0.979 | S. cerevisiae deletion strains, locus YKL085W, strain MDH1 (second series), active compounds read low 1 | S. cerevisiae deletion strains, locus YKL085W, strain MDH1, active compounds read low 1 | S. cerevisiae deletion strains, locus YKL160W, strain elf1, active compounds read low 1.01 | S. cerevisiae deletion strains, locus YKL190W, strain CNB1, active compounds read low 0.964 | S. cerevisiae deletion strains, locus YKR001C, strain vps1, active compounds read low 1 | S. cerevisiae deletion strains, locus YKR026C, strain gcn3, active compounds read low 0.989 | S. cerevisiae deletion strains, locus YKR091W, strain srl3, active compounds read low 0.998 | S. cerevisiae deletion strains, locus YLL001W, strain dnm1, active compounds read low 0.983 | S. cerevisiae deletion strains, locus YLL026W, active compounds read low 0.995 | S. cerevisiae deletion strains, locus YLL041C, strain sdh2, active compounds read low 1 | S. cerevisiae deletion strains, locus YLR027C, strain aat2, active compounds read low 1.01 | S. cerevisiae deletion strains, locus YLR039C, strain RIC1, active compounds read low 0.91 | S. cerevisiae deletion strains, locus YLR058C, strain SHM2, active compounds read low 0.996 | S. cerevisiae deletion strains, locus YLR102C, strain apc9, active compounds read low 0.991 | S. cerevisiae deletion strains, locus YLR113W, strain HOG1, active compounds read low 0.93 | S. cerevisiae deletion strains, locus YLR221C, strain rsa3, active compounds read low 0.999 | S. cerevisiae deletion strains, locus YLR258W, strain gsy2, active compounds read low 0.985 | S. cerevisiae deletion strains, locus YLR262C, strain YPT6 (second series), active compounds read low 1.01 | S. cerevisiae deletion strains, locus YLR262C, strain YPT6, active compounds read low 0.898 | S. cerevisiae deletion strains, locus YLR268W, strain sec22, active compounds read low 1 | S. cerevisiae deletion strains, locus YLR320W, strain mms22, active compounds read low 1.01 | S. cerevisiae deletion strains, locus YLR330W, strain CHS5, active compounds read low 0.987 | S. cerevisiae deletion strains, locus YLR342W, strain FKS1 (second series), active compounds read low 0.949 | S. cerevisiae deletion strains, locus YLR342W, strain FKS1, active compounds read low 1.01 | S. cerevisiae deletion strains, locus YLR357W, strain rsc2, active compounds read low 0.975 | S. cerevisiae deletion strains, locus YLR370C, strain arc18, active compounds read low 1 | S. cerevisiae deletion strains, locus YLR371W, strain rom2, active compounds read low 0.975 | S. cerevisiae deletion strains, locus YLR384C, strain iki3, active compounds read low 1 | S. cerevisiae deletion strains, locus YLR418C, strain cdc73, active compounds read low 1.04 | S. cerevisiae deletion strains, locus YML016C, strain PPZ1, active compounds read low 0.991 | S. cerevisiae deletion strains, locus YML032C, strain rad52, active compounds read low 0.991 | S. cerevisiae deletion strains, locus YML120C, strain ndi1, active compounds read low 1 | S. cerevisiae deletion strains, locus YML124C, strain tub3, active compounds read low 0.996 | S. cerevisiae deletion strains, locus YMR058W, strain fet3, active compounds read low 0.993 | S. cerevisiae deletion strains, locus YMR078C, strain ctf18, active compounds read low 0.995 | S. cerevisiae deletion strains, locus YMR125W, strain sto1, active compounds read low 0.976 | S. cerevisiae deletion strains, locus YMR129W, active compounds read low 0.986 | S. cerevisiae deletion strains, locus YMR205C, strain PFK2, active compounds read low 0.982 | S. cerevisiae deletion strains, locus YMR223W, strain ubp8, active compounds read low 1.01 | S. cerevisiae deletion strains, locus YMR231W, strain pep5, active compounds read low 0.992 | S. cerevisiae deletion strains, locus YMR263W, strain SAP30, active compounds read low 0.982 | S. cerevisiae deletion strains, locus YMR307W, strain GAS1, active compounds read low 0.921 | S. cerevisiae deletion strains, locus YNL067W, strain RPL9B, active compounds read low 0.982 | S. cerevisiae deletion strains, locus YNL071W, strain lat1, active compounds read low 1.02 | S. cerevisiae deletion strains, locus YNL128W, strain TEP1, active compounds read low 0.954 | S. cerevisiae deletion strains, locus YNL153C, strain GIM3, active compounds read low 0.991 | S. cerevisiae deletion strains, locus YNL183C, strain NPR1, active compounds read low 0.923 | S. cerevisiae deletion strains, locus YNL209W, strain ssb2, active compounds read low 1.01 | S. cerevisiae deletion strains, locus YNL233W, strain BNI4, active compounds read low 1 | S. cerevisiae deletion strains, locus YNL248C, strain rpa49, active compounds read low 0.99 | S. cerevisiae deletion strains, locus YNL250W, strain rad50, active compounds read low 0.98 | S. cerevisiae deletion strains, locus YNL271C, strain bni1, active compounds read low 0.987 | S. cerevisiae deletion strains, locus YNL298W, strain CLA4, active compounds read low 0.995 | S. cerevisiae deletion strains, locus YNL307C, strain MCK1, active compounds read low 1 | S. cerevisiae deletion strains, locus YNL322C, strain KRE1 (second series), active compounds read low 0.99 | S. cerevisiae deletion strains, locus YNL322C, strain KRE1, active compounds read low 0.989 | S. cerevisiae deletion strains, locus YNR049C, strain mso1, active compounds read low 1 | S. cerevisiae deletion strains, locus YNR052C, strain pop2, active compounds read low 1 | S. cerevisiae deletion strains, locus YOL006C, strain TOP1, active compounds read low 0.753 | S. cerevisiae deletion strains, locus YOL012C, strain htz1 0.813 | S. cerevisiae deletion strains, locus YOL147C, strain pex11, active compounds read low 1 | S. cerevisiae deletion strains, locus YOR001W, strain rrp6, active compounds read low 0.996 | S. cerevisiae deletion strains, locus YOR061W, strain CKA2, active compounds read low 0.992 | S. cerevisiae deletion strains, locus YOR069W, strain VPS5, active compounds read low 1 | S. cerevisiae deletion strains, locus YOR070C, strain gyp1, active compounds read low 0.998 | S. cerevisiae deletion strains, locus YOR080W, strain dia2, active compounds read low 0.993 | S. cerevisiae deletion strains, locus YOR083W, strain WHI5, active compounds read low 1.01 | S. cerevisiae deletion strains, locus YOR106W, strain vam3, active compounds read low 0.996 | S. cerevisiae deletion strains, locus YOR136W, strain idh2, active compounds read low 1 | S. cerevisiae deletion strains, locus YOR144C, strain elg1, active compounds read low 0.996 | S. cerevisiae deletion strains, locus YOR184W, strain ser1, active compounds read low 0.982 | S. cerevisiae deletion strains, locus YOR231W, strain MKK1, active compounds read low 0.942 | S. cerevisiae deletion strains, locus YOR265W, strain rbl2, active compounds read low 0.998 | S. cerevisiae deletion strains, locus YOR270C, strain vph1, active compounds read low 1.02 | S. cerevisiae deletion strains, locus YOR290C, strain snf2, active compounds read low 0.933 | S. cerevisiae deletion strains, locus YOR316C, strain cot1, active compounds read low 0.995 | S. cerevisiae deletion strains, locus YPL051W, strain arl3, active compounds read low 0.994 | S. cerevisiae deletion strains, locus YPL055C, strain LGE1, active compounds read low 0.92 | S. cerevisiae deletion strains, locus YPL078C, strain atp4, active compounds read low 1.01 | S. cerevisiae deletion strains, locus YPL106C, strain sse1, active compounds read low 0.96 | S. cerevisiae deletion strains, locus YPL240C, strain hsp82, active compounds read low 0.995 | S. cerevisiae deletion strains, locus YPL241C, strain CIN2, active compounds read low 0.987 | S. cerevisiae deletion strains, locus YPL256C, strain CLN2, active compounds read low 0.929 | S. cerevisiae deletion strains, locus YPR119W, strain clb2, active compounds read low 1 | S. cerevisiae deletion strains, locus YPR141C, strain kar3, active compounds read low 0.98 | S. cerevisiae deletion strains, locus YPR163C, strain tif3, active compounds read low 1.01 | S. cerevisiae deletion strains, locus YPR167C, strain met16, active compounds read low 1.01 | S. cerevisiae deletion strains, strain wtn01, active compounds read low 1.01 | S. cerevisiae strains, strain wild type, active compounds read low 0.955
